Results: PubChem BioAssay (NCATS)
Records with an inconclusive call do not appear. The source made the active and inactive calls. Calls come from the whole dose curve; as a rule, active = well fitted cell-killing curve with a large enough effect; inconclusive = small, poorly fitted or top-dose-only effect, or effect the other way; inactive = flat fitted curve, though single readings scatter.

How the values were obtained:
Assay in all cases: Primary qHTS to identify gynecologic anti-cancer compounds using libraries of approved drugs and bioactive compounds (AID 1345084); note: nearly all actives have a fitted effect of over 55% in size
C33A = conditions: Gynecologic cancer cell panel viability, ATPlite luminescence, 48 h; series mostly up to 57.5 µM
Procedure, shortened: (§1)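 Cell viability after 48 h drug treatment, ATPlite luminescence readout; five doses.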

CASKI = conditions: Gynecologic cancer cell panel viability, ATPlite luminescence, 48 h; series mostly up to 57.5 µM
Procedure, shortened: as §1

Es-2 = conditions: Gynecologic cancer cell panel viability, ATPlite luminescence, 48 h; series mostly up to 57.5 µM
Procedure, shortened: as §1

HeLa = conditions: Gynecologic cancer cell panel viability, ATPlite luminescence, 48 h; series mostly up to 57.5 µM
Procedure, shortened: as §1

Hek293T = conditions: Gynecologic cancer cell panel viability, ATPlite luminescence, 48 h, control line for the selectivity index; series mostly up to 57.5 µM
Procedure, shortened: as §1

JEG-3 = conditions: Gynecologic cancer cell panel viability, ATPlite luminescence, 48 h; series mostly up to 57.5 µM
Procedure, shortened: as §1

OV90 = conditions: Gynecologic cancer cell panel viability, ATPlite luminescence, 48 h; series mostly up to 57.5 µM
Procedure, shortened: as §1

PA-1 = conditions: Gynecologic cancer cell panel viability, ATPlite luminescence, 48 h; series mostly up to 57.5 µM
Procedure, shortened: as §1

SKOV3 = conditions: Gynecologic cancer cell panel viability, ATPlite luminescence, 48 h; series mostly up to 57.5 µM
Procedure, shortened: as §1

Tov-21-G = conditions: Gynecologic cancer cell panel viability, ATPlite luminescence, 48 h; series mostly up to 57.5 µM
Procedure, shortened: as §1

Tov112D = conditions: Gynecologic cancer cell panel viability, ATPlite luminescence, 48 h; series mostly up to 57.5 µM
Procedure, shortened: as §1

Measured: Potency

C[C@@H]1[C@H]2[C@H](O[C@@H]3O[C@H](CO)[C@@H](O)[C@H](O)[C@H]3O)OC=C(C(=O)O)[C@H]2C[C@@H]1O
inactive: C33A | CASKI | Es-2 | HeLa | Hek293T | JEG-3 | OV90 | PA-1 | SKOV3 | Tov-21-G | Tov112D

CCCC(=O)NCCc1csc(-c2ccc(Cl)cc2)n1
inactive: C33A | CASKI | Es-2 | HeLa | Hek293T | JEG-3 | OV90 | PA-1 | SKOV3 | Tov-21-G | Tov112D

C/C=C/C=C/C(=O)N1CC[C@]23c4ccccc4N[C@H]4N(C)c5cccc6c5[C@@]42CCN([C@H]6C2OC2(C)C)[C@H]13 (stereo not given in full)
inactive: C33A | CASKI | Es-2 | HeLa | Hek293T | JEG-3 | OV90 | PA-1 | SKOV3 | Tov-21-G | Tov112D

CC1(C)[C@@H](O)CC[C@]2(C)[C@H]3CC=C4[C@@H]5C[C@](C)(C(=O)O)CC[C@]5(C)CC[C@@]4(C)[C@]3(C)CC[C@@H]12
inactive: C33A | CASKI | Es-2 | HeLa | Hek293T | JEG-3 | OV90 | PA-1 | SKOV3 | Tov-21-G | Tov112D

C[C@H](NC(c1cccc(C[P+](=O)O)c1)[C@H](C)O)c1ccc(Cl)c(Cl)c1 (stereo not given in full)
inactive: C33A | CASKI | Es-2 | HeLa | Hek293T | JEG-3 | OV90 | PA-1 | SKOV3 | Tov-21-G | Tov112D

OC/C=C/C=C/[C@H]1Cc2cc(O)cc(O)c2O1
inactive: C33A | CASKI | Es-2 | HeLa | Hek293T | JEG-3 | OV90 | PA-1 | SKOV3 | Tov-21-G | Tov112D

CCc1c(C)nc2c(-c3cnn(-c4cc(CO)ccn4)c3)c[nH]n2c1=O
inactive: C33A | CASKI | Es-2 | HeLa | Hek293T | JEG-3 | OV90 | PA-1 | SKOV3 | Tov-21-G | Tov112D

C=C1C(O)C[C@@H]2C(C(=O)O)=CO[C@@H](O[C@@H]3O[C@H](CO)[C@@H](O)[C@H](O)[C@H]3OC(=O)c3ccc(O)cc3)[C@H]12 (stereo not given in full)
inactive: C33A | CASKI | Es-2 | HeLa | Hek293T | JEG-3 | OV90 | PA-1 | SKOV3 | Tov-21-G | Tov112D

C=C1C(OC2OCC(O)C(O)C2O)CC2C(C)(C)C(O)CCC2(C)C1CC/C(C)=C\CO (stereo not given)
inactive: C33A | CASKI | Es-2 | HeLa | Hek293T | JEG-3 | OV90 | PA-1 | SKOV3 | Tov-21-G | Tov112D

O=C1NC(=O)C(c2cn(-c3ccccc3)nc2-c2ccc(F)cc2)N1 (stereo not given)
inactive: C33A | CASKI | Es-2 | HeLa | Hek293T | JEG-3 | OV90 | PA-1 | SKOV3 | Tov-21-G | Tov112D

C/C=C1\[C@H](O[C@@H]2O[C@H](CO)[C@@H](O)[C@H](O)[C@H]2O)OC=C(C(=O)OC)[C@H]1CC(=O)OC[C@H]1O[C@@H](OCCc2ccc(O)cc2)[C@H](O)[C@@H](O)[C@@H]1O
inactive: C33A | CASKI | Es-2 | HeLa | Hek293T | JEG-3 | OV90 | PA-1 | SKOV3 | Tov-21-G | Tov112D

C=C1CCC[C@]2(C)CC[C@@H](C(=C)C(=O)O)[C@H](O)[C@@H]12
inactive: C33A | CASKI | Es-2 | HeLa | Hek293T | JEG-3 | OV90 | PA-1 | SKOV3 | Tov-21-G | Tov112D

Cc1cccc(Oc2cnc(=O)[nH]c2)c1
inactive: C33A | CASKI | Es-2 | HeLa | Hek293T | JEG-3 | OV90 | PA-1 | SKOV3 | Tov-21-G | Tov112D

C=C1C[C@]23C[C@H]1CC[C@H]2[C@@]12CC[C@H](O)[C@@](C)(C(=O)O1)[C@H]2[C@@H]3C(=O)O
inactive: C33A | CASKI | Es-2 | HeLa | Hek293T | JEG-3 | OV90 | PA-1 | SKOV3 | Tov-21-G | Tov112D

CCO[C@@H]1OC(=O)C[C@@H]1NC(=O)[C@@H]1CCCN1C(=O)[C@@H](NC(=O)c1ccc(N)c(Cl)c1)C(C)(C)C
inactive: C33A | CASKI | Es-2 | HeLa | Hek293T | JEG-3 | OV90 | PA-1 | SKOV3 | Tov-21-G | Tov112D
